# From the supplement of paper PMC4954754
# “And” between values parts separate entries of the source, which are not always exact repeats. Equal values may be shown once. ± gives the uncertainty stated by the source.
# System: HEK293T-Rex XBP1-RLuc
# Test: XBP1-RLuc splicing reporter activation, triplicate, relative to 500 nM thapsigargin (% of thapsigargin); higher = stronger IRE1/XBP1s reporter activation
# Conditions: 6.8 µM; 18 h; screen: confirmation
# Experimental: (§1)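 HEK293T-Rex cells stably expressing the ERSE-firefly luciferase (BiP promoter, ATF6-preferring) or XBP1-splicing Renilla luciferase (IRE1/XBP1s) reporter, 1536-well plates, compound at 6.8 µM for 18 hr at 37 °C; luminescence read […] and expressed as % activation = 100*(compound - median DMSO)/(median 500 nM thapsigargin - median DMSO). Primary screen was single-pass; confirmation screen in triplicate (mean ± SD).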
row,Structure (SMILES),XBP1-RLuc splicing reporter activation
1,CNC(=O)c1ccccc1Nc1cc(NC(=O)Cc2ccc(F)c(F)c2)ncc1C(F)(F)F,91.3 ± 2.1
2,CCCCNNC(=O)c1ccc(Br)cc1,9.12 ± 0.67
3,O=C1NC(=Nc2ccc(F)cc2)S/C1=C\c1ccc(O)c(O)c1,17.4 ± 1.8
4,Cc1ccc(NC(=S)NC(=O)C(=O)Nc2ccccc2)cc1,58.6 ± 3.3
5,O=c1cc(-c2ccc(O)c(O)c2)oc2cc(O)cc(O)c12,16.5 and 14.4
6,N#C/C(=C/c1ccc(O)c(O)c1)c1nc2ccccc2s1,19.7 ± 0.5
7,O=C(Nc1ccccc1O)c1ccc(C(=O)c2ccccc2)cc1,10.4 ± 0.77
8,CCCCCCc1ccc(-c2ncc(N)cn2)cc1,12.9 ± 0.42
9,O=C(Nc1ccc2nc(NC(=O)C3CCCCC3)sc2c1)C1CCCCC1,6.08 ± 0.7
10,CCOc1cccc(C(=O)Nc2ccc(-c3nc4ccc(C(=O)c5ccccc5)cc4[nH]3)cc2)c1,94 ± 5
11,Oc1ccc(-c2cn3ccccc3n2)cc1O,20.8 ± 2
12,COc1ccc(/C=C2\SC(=O)NC2=Nc2ccc(C)cc2)c(OC)c1,6.33 ± 0.42
13,CCN(CC)c1ccc2cc(-c3nc4ccccc4n3C)c(=O)oc2c1,9.31 ± 0.79
14,Cc1ccc(O)c(NC(=O)c2cc(-c3cccnc3)on2)c1,19.8 ± 0.85
15,Oc1cccc(/C=N/Nc2ccc(Cl)nn2)c1O,19 ± 1.9
16,O=c1[nH]c(COc2ccccc2)nc2sc3c(c12)CCCC3,4.82 ± 0.69
17,O=c1[nH]c(/C=C2\C=Nc3ccccc32)c(O)n1-c1ccc(Cl)cc1,43.1 ± 3.6
18,Cc1ccc(O)c(NC(=O)c2cc(CC(C)C)on2)c1,30.2 ± 2.4

row,Structure (SMILES),XBP1-RLuc splicing reporter activation
1,Cc1ccc(O)c(NC(=O)c2cc(-c3ccc(O)cc3)on2)c1,22.4 ± 1.8
2,N#C/C(=C\c1ccc(O)c(O)c1)C(=O)Nc1ccccc1,13.3 ± 0.68
3,Cc1cc(C)c(OCC(=O)N/N=C/c2ccc(O)c(O)c2)c(Br)c1,17.1 ± 1.1
4,C=CCNC(=O)c1cc(-c2ccc(F)cc2)on1,1.92 ± 2.1
5,C/C(=N\NC(=O)c1n[nH]c2c1CCCC2)c1ccc2ccccc2c1,1.43 ± 0.96
6,CC(=O)c1cccc(Nc2nc(-c3ccc(O)c(O)c3)cs2)c1,21.8 ± 1.3
7,O=[N+]([O-])c1ccccc1NC(=S)N/N=C/c1ccc(O)c(O)c1,8.61 ± 0.81
8,COc1ccc(CCNC(=O)c2cccc(-c3ccc(N4CCOCC4)nc3)c2)cc1,1.79 ± 0.38
9,COc1ccc(C(=O)Nc2nnc(-c3cccs3)s2)cc1,0.956 ± 0.85
10,Cc1ccc(/C=N/NC(=O)c2cccc(Cl)c2)cc1,0.915 ± 0.53
11,CCc1ccc(NC(=O)/C=C/c2ccco2)cc1,4.88 ± 0.83
12,O=C(CCCCCCC(=O)Nc1ccccc1)NO,-3.63 ± 0.95
13,CCN(CC)c1ccc(NC(=O)c2cccc(OC)c2)cc1,0.922 ± 1.9
14,NC(=O)c1c(NC(=O)/C=C/c2ccccc2)sc2c1CCCCC2,6.12 ± 0.94
15,CN(C)c1ccc(C2C(C#N)=C(N)Oc3c2sc2ccccc32)cc1[N+](=O)[O-] (configuration not stated),9.04 ± 0.83
16,Cc1ccc(C(=O)Nc2sc3c(c2C#N)CCC3)cc1,4.62 ± 0.97
17,N#Cc1c(NC(=O)/C=C/c2ccco2)sc2c1CCCC2,11.3 ± 1.3
18,Oc1ccc(/C=N/Nc2cccc(Cl)n2)c(O)c1,10.9 ± 0.95

# System: HEK293T-Rex ERSE-FLuc
# Test: ERSE-FLuc reporter activation, triplicate confirmation, relative to 500 nM thapsigargin (% of thapsigargin); higher = stronger ATF6/ERSE reporter activation
# Conditions: 6.8 µM; 18 h; screen: confirmation
# Experimental: as §1
row,Structure (SMILES),ERSE-FLuc reporter activation
1,CNC(=O)c1ccccc1Nc1cc(NC(=O)Cc2ccc(F)c(F)c2)ncc1C(F)(F)F,54.6 ± 9
2,CCCCNNC(=O)c1ccc(Br)cc1,60.9 ± 6
3,O=C1NC(=Nc2ccc(F)cc2)S/C1=C\c1ccc(O)c(O)c1,32.4 ± 2.3
4,Cc1ccc(NC(=S)NC(=O)C(=O)Nc2ccccc2)cc1,139 ± 11
5,O=c1cc(-c2ccc(O)c(O)c2)oc2cc(O)cc(O)c12,46 and 36.9
6,N#C/C(=C/c1ccc(O)c(O)c1)c1nc2ccccc2s1,51.2 ± 8.1
7,O=C(Nc1ccccc1O)c1ccc(C(=O)c2ccccc2)cc1,41.5 ± 9.7
8,CCCCCCc1ccc(-c2ncc(N)cn2)cc1,33.2 ± 4.7
9,O=C(Nc1ccc2nc(NC(=O)C3CCCCC3)sc2c1)C1CCCCC1,26.5 ± 4.1
10,CCOc1cccc(C(=O)Nc2ccc(-c3nc4ccc(C(=O)c5ccccc5)cc4[nH]3)cc2)c1,28.6 ± 4.7
11,Oc1ccc(-c2cn3ccccc3n2)cc1O,40 ± 5.6
12,COc1ccc(/C=C2\SC(=O)NC2=Nc2ccc(C)cc2)c(OC)c1,26.8 ± 1.3
13,CCN(CC)c1ccc2cc(-c3nc4ccccc4n3C)c(=O)oc2c1,34.2 ± 4.2
14,Cc1ccc(O)c(NC(=O)c2cc(-c3cccnc3)on2)c1,70 ± 3.2
15,Oc1cccc(/C=N/Nc2ccc(Cl)nn2)c1O,35 ± 6
16,O=c1[nH]c(COc2ccccc2)nc2sc3c(c12)CCCC3,39 ± 5.3
17,O=c1[nH]c(/C=C2\C=Nc3ccccc32)c(O)n1-c1ccc(Cl)cc1,41.4 ± 5.5
18,Cc1ccc(O)c(NC(=O)c2cc(CC(C)C)on2)c1,84.4 ± 15

row,Structure (SMILES),ERSE-FLuc reporter activation
1,Cc1ccc(O)c(NC(=O)c2cc(-c3ccc(O)cc3)on2)c1,54.1 ± 9
2,N#C/C(=C\c1ccc(O)c(O)c1)C(=O)Nc1ccccc1,29.5 ± 5.4
3,Cc1cc(C)c(OCC(=O)N/N=C/c2ccc(O)c(O)c2)c(Br)c1,28.7 ± 6.2
4,C=CCNC(=O)c1cc(-c2ccc(F)cc2)on1,25.1 ± 4.7
5,C/C(=N\NC(=O)c1n[nH]c2c1CCCC2)c1ccc2ccccc2c1,30.7 ± 2.6
6,CC(=O)c1cccc(Nc2nc(-c3ccc(O)c(O)c3)cs2)c1,31.6 ± 5.1
7,O=[N+]([O-])c1ccccc1NC(=S)N/N=C/c1ccc(O)c(O)c1,33.2 ± 4.3
8,COc1ccc(CCNC(=O)c2cccc(-c3ccc(N4CCOCC4)nc3)c2)cc1,48.7 ± 4.2
9,COc1ccc(C(=O)Nc2nnc(-c3cccs3)s2)cc1,26.3 ± 5
10,Cc1ccc(/C=N/NC(=O)c2cccc(Cl)c2)cc1,31.9 ± 1.9
11,CCc1ccc(NC(=O)/C=C/c2ccco2)cc1,29.1 ± 4
12,O=C(CCCCCCC(=O)Nc1ccccc1)NO,59.2 ± 17
13,CCN(CC)c1ccc(NC(=O)c2cccc(OC)c2)cc1,26.1 ± 1.1
14,NC(=O)c1c(NC(=O)/C=C/c2ccccc2)sc2c1CCCCC2,28.9 ± 2.4
15,CN(C)c1ccc(C2C(C#N)=C(N)Oc3c2sc2ccccc32)cc1[N+](=O)[O-] (configuration not stated),26 ± 0.29
16,Cc1ccc(C(=O)Nc2sc3c(c2C#N)CCC3)cc1,27.4 ± 2.7
17,N#Cc1c(NC(=O)/C=C/c2ccco2)sc2c1CCCC2,29.4 ± 2.5
18,Oc1ccc(/C=N/Nc2cccc(Cl)n2)c(O)c1,31 ± 7.1
